Nrf2 activator: activates Nrf2 signaling; AREc32 ARE-luciferase reporter (MCF7-derived line), luminescence, 24 h; Potency, µM (doses to about 46.1 µM), hits mostly activators; actives 0.31% (n = 410,000); further: nearly all actives have a fitted effect of over 65% in size
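AREc32 cells carrying an ARE-driven firefly luciferase, 1000 cells/well in OPTI-MEM with 5% FBS, dosed after overnight attachment and incubated 24 hr at 37 deg C. Steady-Glo luminescence read after 30 min at RT.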
S2 tox: cell viability loss in ATXN counter-screen. S2 cells (HEK-293 line with an ATXN2-luciferase reporter) viability, CellTiter-Fluor protease fluorescence, 24 h. Potency, µM (titrated, usually from 56.7 µM), hits mostly cytotoxic. actives 0.49% (n = 400,000). AID 651635; further: nearly all actives have a fitted effect of over 40% in size
Nrf2 block: blocks Nrf2 signaling; A549 ARE-Fluc reporter, luciferase luminescence, 18-24 h; Potency, µM (top dose mostly 46 µM), actives largely listed as inhibitors; actives 2.1% (n = 360,000); AID 504444; further: nearly all actives have a fitted effect of over 60% in size
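A549 ARE_Fluc cells (5000/well, 5% FBS OPTI-MEM) pre-incubated 2 h, then treated with compounds 18-24 h at 37C/5% CO2 in concentration-response. CellTiter-Fluor viability read first; BugLite luciferase luminescence after 15 min at room temperature gives Nrf2 activity.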
ATXN2 expr inh: reduces ATXN2 reporter expression in HEK-293 cells. HEK-293 ATXN2-luciferase reporter, luminescence, 24 h. Potency, µM (highest dose often 57 µM), most hits filed as inhibitors. actives 0.72% (n = 360,000). AID 1745845; further: nearly all actives have a fitted effect of over 55% in size
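qHTS (up to 57 uM final) was run with 24 h compound exposure of reporter cells at 37 °C. Each well was multiplexed: SteadyGlo luminescence measured ATXN2-luciferase expression after a fluorogenic Gly-Phe-AFC viability readout (25 uM final).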
A549 viability: kills or reduces viability of A549 cells in Nrf2 counter-screen | AID 504648 | Potency, µM (top dose mostly 46 µM), usual class: inhibitors | A549 ARE-Fluc cells, CellTiter-Fluor viability, 18-24 h | actives 0.16% (n = 390,000)
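A549 ARE-Fluc cells in 5% FBS OPTI-MEM, 5000 cells/well, rested 2 h then exposed to compounds in concentration-response for 18-24 h at 37 °C. Viability by CellTiter-Fluor fluorescence (Ex 405/Em 525) after 30 min; luciferase luminescence (BugLite, 15 min, RT) read afterwards.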
Of the large screens only hits and unclear results are named; the others gave an inactive call. The list is not random: actives were taken first. Their share in the collection is about 2.9%. The call rests on the fitted dose curve; in most records, active means well fitted curve in the direction sought with a large enough effect; inconclusive means small, poorly fitted or top-dose-only effect, or another doubt; inactive means no such curve, though single readings can be large; an effect the other way counts as inactive or inconclusive.

CCc1cccc(NC(=O)c2ccc(CNS(=O)(=O)c3ccc4c(c3)C(C)(C)C(=O)N4C)cc2)c1	Nrf2 block 16µM (no result: S2 tox, ATXN2 expr inh)
O=C(Nc1cccc(Oc2ccc(C(=O)O)c(C(=O)O)c2)c1)c1ccc(-c2ccccc2)cc1	Nrf2 block 16µM
CCOc1ccccc1NC(=O)NC1CC2CCCC(C1)N2Cc1nnnn1CCc1ccccc1 (stereo unspecified)	Nrf2 block inconclusive
COC(=O)c1ccc(OCC(=O)c2ccc(O)cc2O)cc1	Nrf2 block 8.2µM
CCN(CC)S(=O)(=O)c1cccc(S(=O)(=O)c2cccc(S(=O)(=O)N(CC)CC)c2)c1	Nrf2 block 9.2µM
Cc1cccc(C)c1-c1ccc(CN2C(CC(C)C)C(=O)N(Cc3cn(CCO)nn3)CCS2(=O)=O)cc1 (stereo unspecified)	S2 tox 31.6µM, Nrf2 block inconclusive, ATXN2 expr inh 28.2µM
Cc1ccc(NC(=O)CCS(=O)(=O)c2ccc(Br)s2)cc1	none
O=C(CSc1ccc(-c2cccnc2)nn1)Nc1ccc(Br)cc1	Nrf2 block 7.3µM
O=C(NC(c1ccc(-c2ccccc2)cc1)c1cnccn1)C1CCN(Cc2ccc3c(c2)OCO3)CC1 (stereo unspecified)	S2 tox 31.6µM, ATXN2 expr inh inconclusive (no result: Nrf2 block, A549 viability)
COc1ccc(NS(=O)(=O)c2ccc(O)c(NC(=O)c3ccc(S(=O)(=O)N4CCCCCC4)cc3)c2)cc1	S2 tox inconclusive
Cc1ccc(-c2csc3ncnc(SCC(=O)Nc4nnc(C)s4)c23)cc1	Nrf2 block inconclusive
COc1ccc(OCC(=O)OCc2cc(=O)n3nc(C4CCCCC4)sc3n2)cc1	Nrf2 block inconclusive
CCc1ccc(NC2=NC(C(=O)NC3CCCCC3)CC(=O)N2)cc1 (stereo unspecified)	none (no result: A549 viability)
COc1cc(F)c(S(=O)(=O)N2CCCN(S(=O)(=O)c3cccc(NC(C)=O)c3)CC2)c(F)c1	Nrf2 block 16µM (no result: Nrf2 activator, S2 tox, ATXN2 expr inh)
OCCN1CCN(C2CCC(c3ccc(F)cc3)c3ccc(F)cc32)CC1 (stereo unspecified)	S2 tox inconclusive, Nrf2 block inconclusive, ATXN2 expr inh 25µM
CCn1c(COc2ccc(C)cc2)nnc1SCc1nc2ccccc2[nH]1	Nrf2 block 18µM
CN(c1ccccc1)S(=O)(=O)c1cccc(NC(=O)c2cc(=O)c3ccccc3o2)c1	S2 tox inconclusive, Nrf2 block inconclusive, ATXN2 expr inh 12.6µM
COCCNC(=S)N1CCC(C(=O)c2ccc(F)cc2)CC1	Nrf2 block inconclusive (no result: ATXN2 expr inh)
O=C(NC(Nc1nc2ccc([N+](=O)[O-])cc2s1)(C(F)(F)F)C(F)(F)F)c1cccnc1	S2 tox inconclusive, Nrf2 block 5.8µM, ATXN2 expr inh inconclusive, A549 viability 7.3µM
CCOC(=O)c1ccc(NC(=O)CN2C(=O)C3C4C=CC(C4)C3C2=O)cc1 (stereo unspecified)	none
Cc1ccc(OCCN2CCN(C(=O)CCC(=O)Nc3nnc(C(C)C)s3)CC2)cc1	Nrf2 block 11.6µM, A549 viability inconclusive
COc1ccc(CC(N)c2csc(Nc3ccc(C(=O)c4ccccc4)cc3)n2)cc1 (stereo unspecified)	S2 tox inconclusive, ATXN2 expr inh 35.5µM (no result: Nrf2 block, A549 viability)
O=C(c1nc(-c2ccc(Cl)cc2)n2c1CCCCC2)N1CCN(c2ccccc2)CC1	none
COc1ccc(/C=C2\SC(=S)N(CCC(=O)Nc3ccccc3C(=O)O)C2=O)cc1	Nrf2 block inconclusive, ATXN2 expr inh inconclusive
CC(=O)Nc1ccc(C(=O)COC(=O)CN2C(=O)NC3(CCCCC3C)C2=O)cc1 (stereo unspecified)	none
C[C@@H]1CN([C@H](C)CO)C(=O)c2cc(NC(=O)Nc3ccc(C(F)(F)F)cc3)ccc2O[C@H]1CN(C)Cc1ccc(Cl)c(Cl)c1	S2 tox 12.6µM, Nrf2 block inconclusive, ATXN2 expr inh inconclusive, A549 viability inconclusive
O=S(=O)(/N=C(\Sc1ccccc1)c1ccccc1)c1ccc(Cl)cc1	none
COc1ccc(OC)c(NC(=O)c2nc(S(=O)(=O)Cc3ccccc3)ncc2Cl)c1	Nrf2 activator inconclusive, S2 tox 18µM, Nrf2 block inconclusive, A549 viability inconclusive
CC1=Nc2cc(C(=O)NCCCOC(C)C)ccc2Sc2ccccc21	none
Cn1cnc2c1c(=O)n(Cc1cccc(F)c1)c(=O)n2C	S2 tox inconclusive (no result: ATXN2 expr inh)
CC(=O)Nc1ccc(-c2csc(NNC(=O)c3ccccc3)n2)cc1	S2 tox inconclusive, Nrf2 block 13µM, A549 viability inconclusive (no result: ATXN2 expr inh)
CN(C)c1ccc(C(=O)N/N=C/c2cc(Br)cc(Br)c2O)cc1	Nrf2 block 13µM, ATXN2 expr inh 3.5µM
Cc1cc(C(N)=O)c2ccccc2n1	none
O=C(Nc1ccn(Cc2ccccc2F)n1)c1ccc(COc2ccccc2Cl)cc1	S2 tox inconclusive, Nrf2 block 18µM
O=C(Nc1ccc(F)cc1)N1CCN(c2ccc3nnc(-c4ccc(F)cc4)n3n2)CC1	S2 tox inconclusive, Nrf2 block inconclusive, ATXN2 expr inh inconclusive, A549 viability inconclusive
CC(C)(C)C(=O)Nc1ccc(C(=O)Nc2cccc(Oc3ccc(C(=O)O)c(C(=O)O)c3)c2)cc1	Nrf2 block 21µM (no result: S2 tox, ATXN2 expr inh)
CC(C(=O)NCc1ccc(F)cc1)n1ccc2cc(S(=O)(=O)N3CCCC3)ccc21 (stereo unspecified)	Nrf2 block 21µM

Bioassay records: PubChem, National Center for Advancing Translational Sciences (NCATS)
